Test results as given in PubChem BioAssay (NCI).
About 83,000 compounds went through this panel and 20% of them were active in at least one assay; those are over-represented in the sample as a whole.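 The test compound was applied at a single concentration to cells in 96-well plates for 48 hours, and percent growth was recorded.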 Active and inactive are the calls of the source. Rule for the calls: active = growth percent below 10; inactive = the rest.

Key:
Assay in all cases: NCI-60 one-dose screen, 48 h (100 = growth as untreated, 0 = no growth, -100 = all killed)
Conditions in all cases: 10 µM unless noted
SR leukemia = system: SR leukemia
RPMI-8226 leukemia = system: RPMI-8226 leukemia
OVCAR-8 ovarian = system: OVCAR-8 ovarian
OVCAR-5 ovarian = system: OVCAR-5 ovarian
OVCAR-4 ovarian = system: OVCAR-4 ovarian
SK-OV-3 ovarian = system: SK-OV-3 ovarian
IGROV1 ovarian = system: IGROV1 ovarian
NCI/ADR-RES ovarian = system: NCI/ADR-RES ovarian
T-47D breast = system: T-47D breast
BT-549 breast = system: BT-549 breast
MDA-MB-435 melanoma = system: MDA-MB-435 melanoma
MCF7 breast = system: MCF7 breast
HCT-116 colon = system: HCT-116 colon
HCC-2998 colon = system: HCC-2998 colon
KM12 colon = system: KM12 colon
OVCAR-3 ovarian = system: OVCAR-3 ovarian
HS 578T breast = system: HS 578T breast
SW-620 colon = system: SW-620 colon

Measured: growth

C=C1CCC2C3(C)COC(c4c(OC)cccc4OC)OC3CCC2(C)C1C/C=C1/C(=O)OCC1O (stereo not drawn)
active: RPMI-8226 leukemia -53.5% | HCT-116 colon 1.8% | KM12 colon 9.36%
inactive: SR leukemia 34.7% | OVCAR-8 ovarian 29.5% | OVCAR-5 ovarian 49.3% | OVCAR-4 ovarian 41.3% | SK-OV-3 ovarian 71.6% | IGROV1 ovarian 26.9% | NCI/ADR-RES ovarian 30.9% | T-47D breast 54% | BT-549 breast 16.9% | MDA-MB-435 melanoma 19.4% | MCF7 breast 27.8% | HCC-2998 colon 113%

N=C(N)c1ccc(-c2ccc(-c3ccc(-c4cccs4)s3)s2)cc1
inactive: SR leukemia 81.6% | RPMI-8226 leukemia 61% | OVCAR-8 ovarian 101% | OVCAR-5 ovarian 97.8% | OVCAR-4 ovarian 90.7% | IGROV1 ovarian 96.2% | OVCAR-3 ovarian 94.7% | HS 578T breast 99.3% | NCI/ADR-RES ovarian 98.6% | T-47D breast 76% | BT-549 breast 99.5% | MDA-MB-435 melanoma 103% | MCF7 breast 84% | HCT-116 colon 93.6% | HCC-2998 colon 98.7% | KM12 colon 96.8%

Cc1[nH]c2ccc(F)cc2c1CCNC(=O)C1CCN(C(=O)c2ccccc2)CC1
inactive: SR leukemia 97.3% [25 µM] | RPMI-8226 leukemia 10% [25 µM] | OVCAR-8 ovarian 93.3% [25 µM] | OVCAR-5 ovarian 95.1% [25 µM] | OVCAR-4 ovarian 78.6% [25 µM] | IGROV1 ovarian 82.5% [25 µM] | OVCAR-3 ovarian 98.2% [25 µM] | HS 578T breast 87.7% [25 µM] | NCI/ADR-RES ovarian 95.5% [25 µM] | T-47D breast 68.9% [25 µM] | BT-549 breast 93.5% [25 µM] | MDA-MB-435 melanoma 96.7% [25 µM] | SW-620 colon 96.5% [25 µM] | MCF7 breast 93.9% [25 µM] | HCT-116 colon 93.3% [25 µM] | HCC-2998 colon 104% [25 µM] | KM12 colon 95.6% [25 µM]

COc1ccc2c(c1)[nH]c(=O)c1c3cccc(F)c3cn21
active: RPMI-8226 leukemia -49.8% | IGROV1 ovarian 6.16% | MDA-MB-435 melanoma -51.9% | KM12 colon 8.44%
inactive: SR leukemia 39.9% | OVCAR-8 ovarian 27.4% | OVCAR-5 ovarian 47.9% | OVCAR-4 ovarian 47.8% | SK-OV-3 ovarian 42.3% | NCI/ADR-RES ovarian 15.8% | T-47D breast 63.9% | BT-549 breast 42.8% | SW-620 colon 27.2% | MCF7 breast 22.3% | HCT-116 colon 24.6% | HCC-2998 colon 31.9%

Cc1ccc(-c2cc3nc(C(Cl)Cl)nc(-c4ccccc4C)n3n2)cc1
active: MDA-MB-435 melanoma -2.12%
inactive: SR leukemia 17.7% | RPMI-8226 leukemia 48.1% | OVCAR-8 ovarian 90.5% | OVCAR-5 ovarian 92.7% | OVCAR-4 ovarian 74.9% | IGROV1 ovarian 83.7% | OVCAR-3 ovarian 22.4% | HS 578T breast 82.2% | NCI/ADR-RES ovarian 60.3% | T-47D breast 49.7% | BT-549 breast 88.7% | SW-620 colon 46.1% | MCF7 breast 70.3% | HCT-116 colon 49.6% | HCC-2998 colon 81.8% | KM12 colon 26.1%

Cc1ccc(-c2nc(C(Cl)Cl)n3nc(-c4ccccc4)cc3n2)cc1
active: RPMI-8226 leukemia 2.55% | OVCAR-3 ovarian -83.7% | T-47D breast -6.55% | HCT-116 colon 9.65% | KM12 colon 0.685%
inactive: SR leukemia 87.6% | OVCAR-8 ovarian 35.3% | OVCAR-5 ovarian 120% | OVCAR-4 ovarian 48% | IGROV1 ovarian 56.4% | HS 578T breast 31.5% | NCI/ADR-RES ovarian 18.8% | BT-549 breast 70.8% | MDA-MB-435 melanoma 15.4% | MCF7 breast 18.9% | HCC-2998 colon 23.3%

O=C(NS(=O)(=O)c1ccccc1)n1cc(-c2ccncc2)c(-c2ccc(Cl)c(O)c2)n1
inactive: SR leukemia 97.2% | RPMI-8226 leukemia 97.4% | OVCAR-8 ovarian 105% | OVCAR-5 ovarian 116% | SK-OV-3 ovarian 102% | IGROV1 ovarian 96.8% | OVCAR-3 ovarian 117% | HS 578T breast 106% | NCI/ADR-RES ovarian 102% | T-47D breast 107% | BT-549 breast 104% | MDA-MB-435 melanoma 67.9% | SW-620 colon 136% | MCF7 breast 109% | HCT-116 colon 89.1% | HCC-2998 colon 127% | KM12 colon 99.6%

COc1cc2c(cc1O)CCN1C[C@@H](CC(C)C)[C@@H](O)C[C@@H]21
inactive: SR leukemia 103% | RPMI-8226 leukemia 92.5% | OVCAR-8 ovarian 101% | OVCAR-5 ovarian 94.3% | OVCAR-4 ovarian 98.6% | SK-OV-3 ovarian 107% | OVCAR-3 ovarian 108% | HS 578T breast 114% | NCI/ADR-RES ovarian 98.2% | T-47D breast 91.1% | BT-549 breast 108% | MDA-MB-435 melanoma 103% | SW-620 colon 102% | MCF7 breast 102% | HCT-116 colon 101% | HCC-2998 colon 102% | KM12 colon 109%

CN(C)CCCN(c1nc(C(Cl)(Cl)Cl)ns1)c1nc(C(Cl)(Cl)Cl)ns1
inactive: SR leukemia 17.1% | OVCAR-8 ovarian 55.3% | OVCAR-5 ovarian 66.5% | SK-OV-3 ovarian 86.6% | IGROV1 ovarian 36.6% | OVCAR-3 ovarian 31.7% | HS 578T breast 46% | NCI/ADR-RES ovarian 48.8% | T-47D breast 67.7% | BT-549 breast 74% | MDA-MB-435 melanoma 39.5% | SW-620 colon 35.1% | HCT-116 colon 21.2% | KM12 colon 18.4%
active: RPMI-8226 leukemia 9.37% | MCF7 breast -34.3% | HCC-2998 colon -12.9%
